# T cruzi growth-1 – blocks T. cruzi growth in NIH3T3 culture. T. cruzi beta-gal in NIH3T3, GalScreen luminescence, 90 h. inhibition, % at 8.34 µM. 5.9% of 77,000 active;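 active means mean inhibition above about 93%, with at least 55% of replicates each passing it, limit read from the data, passing the limit was not always enough; inconclusive means only one of those two conditions holds; inactive means neither condition holds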
# C diff growth – C. difficile growth inhibition. 0.25% of 86,000 active. Clostridium difficile clinical isolate growth, OD600, 24 h; active compounds read low. growth activity, negative = inhibition, % at 16 µg/mL (by protocol);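 active means mean growth activity at or below -80% and every replicate also at or below -80%; inconclusive means mean at or below -80% but some replicate above -80%; inactive means mean growth activity above -80%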;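 further: 0% = DMSO wells and -100% = levofloxacin 16 µg/mL wells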
# T cruzi growth-2 – Trypanosoma cruzi proliferation inhibition. shares compounds with T cruzi growth-1. 72% of 5,600 active. inhibition, % at 8.35 µM. AID 651739. T. cruzi beta-gal in NIH3T3, GalScreen luminescence, 90 h;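 active means mean replicate inhibition above about 95% and at least 55% of replicates individually reaching it, limit read from the data; inconclusive means only one of the two criteria is met; inactive means neither criterion is met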
# T cruzi growth-3 – inhibitors of T. cruzi proliferation | T. cruzi beta-gal in NIH3T3, GalScreen luminescence, 90 h | AID 651740 | 21% of 5,600 active | inhibition, % at 2.09 µM | shares compounds with T cruzi growth-1;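 active means mean inhibition above about 95%, with at least 55% of replicates also reaching it, limit read from the data; inconclusive means meets just one of the two conditions; inactive means meets neither condition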;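 further: plate controls were neutral control median for no effect and positive control median for full effect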
# 3T3 cytotox – kills mouse NIH/3T3 fibroblasts; shares compounds with T cruzi growth-1; NIH/3T3 viability, CellTiter-Glo ATP luminescence, 90 h; cytotoxicity (signal decrease), % at 8.35 µM; 14% of 5,600 active;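 active means mean signal decrease across replicates above about 35% based on untreated-well scatter, with enough replicates individually passing, limit read from the data; inconclusive means no rule stated though some were filed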;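 further: 0% = median of neutral control wells and 100% = median of positive control wells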
# 3T3 cytotox 2 – kills mouse NIH/3T3 fibroblasts. shares compounds with T cruzi growth-1. inhibition, % at 24.9 µM. NIH/3T3 viability, CellTiter-Glo ATP luminescence, 90 h. AID 651744. 56% of 5,600 active;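 active means mean loss of cell viability signal at or above a set limit, and enough replicates individually reaching it; inconclusive means meets only the mean limit or only the replicate share; inactive means meets neither condition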;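 further: 0% = median of neutral control wells and 100% = median of positive control wells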
# Numbers without * were called inactive; u = inconclusive; x = no result shown; ! = a repeat was not active. Shown is part of a subset that was picked to be rich in hits.
SMILES,T cruzi growth-1,C diff growth,T cruzi growth-2,T cruzi growth-3,3T3 cytotox,3T3 cytotox 2
C[C@@H]1CN([C@@H](C)CO)C(=O)c2cc(NC(=O)Cc3cn(C)c4ccccc34)ccc2O[C@@H]1CN(C)Cc1ccncc1,30,-9,x,x,x,x
COCC(=O)Nc1ccc2c(c1)C(=O)N(C)[C@H]1CC[C@@H](CC(=O)NCC3CCCCC3)O[C@@H]1CO2,-20,5,x,x,x,x
CCCNC(=O)C[C@@H]1CC[C@H]2[C@@H](COc3ccc(NC(=O)CC)cc3C(=O)N2C)O1,-61,-5,x,x,x,x
CCN1[C@H](C(=O)NCCc2cn(C)cn2)[C@@H](CO)[C@@H]2Cn3c(ccc(-c4ccc(F)cc4)c3=O)[C@@H]21,-3,4,x,x,x,x
CNC(=O)C[C@@H]1CC[C@H]2[C@@H](COC[C@@H](O)CN2C(=O)c2ccc3c(c2)OCO3)O1,x,0,x,x,x,x
CCCC#Cc1ccc2c(c1)O[C@@H](CN(C)S(=O)(=O)c1cccc(F)c1)[C@@H](C)CN([C@H](C)CO)S2(=O)=O,124*,23,104*,85,17,19
CC(C)CC#Cc1ccc2c(c1)O[C@H](CN(C)CC1CC1)[C@H](C)CN([C@@H](C)CO)S2(=O)=O,u,13,100*,90,40*,107*
COc1cccc(S(=O)(=O)N2CCCCN3[C@H](CO)[C@@H](c4ccc(C#CC(C)C)cc4)[C@@H]3C2)c1,u,6,99*,83,7,55*
CCc1csc(N2[C@H](CO)[C@H](c3ccc(-c4cccc(F)c4)cc3)[C@@H]2C#N)n1,73,10,x,x,x,x
COc1ccc(C#Cc2ccc3c(c2)O[C@@H](CN(C)S(=O)(=O)c2ccccc2F)[C@@H](C)CN([C@@H](C)CO)S3(=O)=O)cc1,x,2,x,x,x,x
C[C@@H]1CCCCO[C@@H](CN(C)S(=O)(=O)c2ccc(F)cc2)[C@@H](C)CN([C@@H](C)CO)C(=O)c2cc(NC(=O)C3CCCCC3)ccc2O1,41,8,x,x,x,x
CO[C@H](CN(C)S(=O)(=O)c1cccc(Cl)c1)[C@@H](C)CN([C@@H](C)CO)S(=O)(=O)c1cccc(Cl)c1,109*,x,83,19,42*,39*
Cc1noc(C)c1NC(=O)N(C)C[C@@H]1Oc2c(NC(=O)Nc3ccccc3)cccc2C(=O)N([C@@H](C)CO)C[C@@H]1C,53,x,x,x,x,x
CN1CCN(C(=O)C[C@@H]2CC[C@H]3[C@@H](COC[C@@H](O)CN3CC3CCCC3)O2)CC1,x,3,x,x,x,x
CC(C)CC#Cc1ccc2c(c1)O[C@H](CN(C)Cc1ccccc1F)[C@H](C)CN([C@@H](C)CO)S2(=O)=O,u,x,107*,83,28,105*
C[C@H](CO)N1C[C@H](C)[C@H](CN(C)S(C)(=O)=O)Oc2ncc(C#CC3CCCCC3)cc2C1=O,86,-6,x,x,x,x
C[C@@H]1CN([C@@H](C)CO)C(=O)c2cc(C3=CCCC3)cnc2O[C@@H]1CN(C)S(C)(=O)=O,x,-5,x,x,x,x
C[C@@H]1CCCCO[C@@H](CN(C)CC2CCCCC2)[C@H](C)CN([C@@H](C)CO)C(=O)c2cc(NC(=O)CCC(F)(F)F)ccc2O1,u,18,u,20,9,18
COCC#Cc1ccc2c(c1)O[C@H](CN(C)C(=O)C1CCOCC1)[C@@H](C)CN([C@H](C)CO)S2(=O)=O,7,2,x,x,x,x
O=C(C[C@@H]1C[C@H]2c3cc(NC(=O)NC4CCCC4)ccc3O[C@H]2[C@H](CO)O1)NCc1ccc2c(c1)OCO2,x,1,x,x,x,x
[N-]=[N+]=Nc1ccccc1C[C@@]1(C(=O)NCCN2CCOCC2)N=C(c2ccc(OCCCO)cc2)O[C@@H]1c1ccccc1N=[N+]=[N-],x,0,x,x,x,x
O=C1CN(S(=O)(=O)Cc2ccccc2)C[C@H]2[C@H](c3ccc(C#Cc4cccnc4)cc3)[C@@H](CO)N12,x,1,x,x,x,x
CS(=O)(=O)N1[C@H](CO)[C@@H](c2ccc(C#Cc3cccc(F)c3)cc2)[C@@H]1C#N,94,-3,x,x,x,x
Cc1ccc(S(=O)(=O)N(C)C[C@H]2Oc3cc(C#CC4CCCC4)ccc3S(=O)(=O)N([C@H](C)CO)C[C@H]2C)cc1,126*,13,97*!,117*,21,38*!
C[C@@H]1CN([C@H](C)CO)C(=O)c2cc(NC(=O)Nc3ccc(C(F)(F)F)cc3)ccc2O[C@@H](C)CCCCO[C@@H]1CN(C)S(=O)(=O)c1ccc(Cl)cc1,103*,5,106*,80,2,-6
SMILES,T cruzi growth-1,C diff growth,T cruzi growth-2,T cruzi growth-3,3T3 cytotox,3T3 cytotox 2
COc1ccc(S(=O)(=O)N(C)C[C@@H]2Oc3cc(C#CC4CCCCC4)ccc3S(=O)(=O)N([C@@H](C)CO)C[C@H]2C)cc1,24,x,x,x,x,x
C[C@@H]1CN([C@@H](C)CO)C(=O)c2cc(NS(=O)(=O)c3ccc(F)cc3)ccc2O[C@@H]1CN(C)Cc1ccc(Cl)c(Cl)c1,101*,38,99*,35,u,107*
CCCNC(=O)N[C@@H]1CC[C@H](CCn2cc(-c3cccc(F)c3)nn2)O[C@H]1CO,8,x,x,x,x,x
Cc1cc(C(=O)Nc2ccc3c(c2)C(=O)N(C)[C@@H]2CC[C@H](CC(=O)NCc4ccc(-c5ccccc5)cc4)O[C@@H]2CO3)no1,103*,-10,u,u,78*,75*
CNC[C@H]1Oc2c(NS(C)(=O)=O)cccc2C(=O)N([C@@H](C)CO)C[C@H]1C,-16,0,x,x,x,x
COc1cccc(S(=O)(=O)Nc2ccc3c(c2)C(=O)N(C)[C@H]2CC[C@H](CC(=O)O)O[C@@H]2CO3)c1,5,0,x,x,x,x
O=C(NCC[C@@H]1CC[C@@H](NS(=O)(=O)c2ccc(F)cc2)[C@H](CO)O1)Nc1ccc(F)cc1,x,3,x,x,x,x
C[C@H](CO)N1C[C@H](C)[C@H](CN(C)C(=O)NC2CCCC2)Oc2ncc(-c3cccnc3)cc2C1=O,93,1,x,x,x,x
O=C(NCCN1CCCCC1)[C@@H]1[C@@H](CO)[C@@H]2Cn3c(cccc3=O)[C@@H]2N1Cc1ccccn1,38,-2,x,x,x,x
CC(C)NC(=O)N1CCCCN2[C@H](CO)[C@@H](c3ccc(C#C[C@H](C)O)cc3)[C@@H]2C1,106*,0,47,25,11,25
CO[C@@H](CN(C)S(=O)(=O)c1cccc(Cl)c1)[C@@H](C)CN([C@@H](C)CO)S(=O)(=O)c1ccc(Cl)cc1,104*,x,98*,59,u,67*

# Source: PubChem (Broad Institute)
